Data on 40 compounds can be found in PubChem BioAssay (NCI).

This is part of a sample that, as a whole, favours compounds with a hit. Of some 83,000 tested, about 20% had one in any assay.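 Results are percent growth after 48 hours of single-concentration exposure. 100 means growth as in untreated cells, lower positive values show inhibition; negative values down to -100 show cell death.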 Active and inactive are the calls of the source.

The test system of the assay is SW-620 colon. The assay is described as follows: NCI-60 one-dose screen, 48 h (100 = growth as untreated, 0 = no growth, -100 = all killed). Conditions: 10 µM unless noted. The protocol:
Growth inhibition of the SW-620 human tumor cell line is measured as a screen for anti-cancer activity. Cells are grown in 96 well plates and exposed to the test compound for 48 hours. Compounds are tested at a single concentration, which is 10^-5 M for most compounds. The reported endpoint is percent growth (GI% or GIPRCNT), where numbers from 0 - 100% represent growth inhibition, and numbers from -100% - 0 represent cell death. For example, a value of 40 represents 60% growth inhibition. A value of 0 means no net growth occurred over the course of the experiment. A value of -40 indicates 40% of cells at the beginning of the experiment died by the end of the experiment. A value of -100 means all cells are dead at the end of the experiment.
NCI-60 Human Tumor Cell Lines Screen was performed using the standard one-dose NCI protocol, which is described in more detail at https://dtp.cancer.gov/discovery_development/nci-60/default.htm.
Compounds with GIPRCNT values below 10 were considered active. Activity score was based on GIPRCNT using the following formula: […]
Score is 0 for GIPRCNT values of 100 or above, 50 for GIPRCNT values of 0, and 100 for GIPRCNT values of -100.
As to `CCCCOP(=O)(OCCCC)C(C(=O)OCC)C(CC(=O)OCC)C(=O)OCC` (stereo not given), the growth is 106% (inactive).
`Nc1ncnc2c1CN(Cc1ccccc1)CC2`: the growth is 107% (inactive).
In the case of `CSc1nc2nc3c(nc2c(=O)n1C)C(=O)c1ccccc1C3=O` it was -55.7% (active); in that of `COc1cnc2c(c1)C(=O)c1c-2n(CCCN2CCOCC2)c(=O)c2cc(F)ccc12`, 6.66% (active).
In the case of `CCN(CC)c1ccc(N=C2C=CC(=O)C=C2NC(C)=O)cc1`, the growth is 89% (inactive).
In the case of `CCSc1nc(Nc2ccc(S(=O)(=O)Nc3ccon3)cc2)c(C#N)c(-c2cccc(Br)c2)n1` it was 110% (inactive).
Consider `CCC(C)C1NC(=O)C(CCNCS(=O)(=O)O)NC(=O)C(NC(=O)C(CCNCS(=O)(=O)O)NC(=O)C(NC(=O)C(CCNCS(=O)(=O)O)NC(=O)CCCCC(C)C)C(C)O)CCNC(=O)C(C(C)O)NC(=O)C(CCNCS(=O)(=O)O)NC(=O)C(CCNCS(=O)(=O)O)NC(=O)C(C(C)CC)NC1=O` (stereo not given), for which the growth is 34.8% (inactive).
Regarding `Cc1ccc(N/N=C(/C(=O)c2ccc(Cl)cc2)c2nc(C)cc(=O)[nH]2)cc1`, the growth is 93.7% (inactive).
For `N#Cc1c(-c2ccc(F)cc2)n2c(nc1=O)SC(=O)C2=O` the value was 103% (inactive); for `CCOC(=O)N1CCC(N=C2CSc3nnc(-c4cc(C(F)(F)F)cc(C(F)(F)F)c4)n3N2)CC1`, 36.2% (inactive).
In the case of `COc1ccc(/C=C2/SC(=Nc3c(C)nn(-c4ccccc4)c3N)NC2=O)cc1` it was 18.5% (inactive); in that of `COc1cc(/C=C2\CN(S(=O)(=O)c3ccc(C)cc3)C/C(=C\c3cc(CN4CCOCC4)c(O)c(OC)c3)C2=O)cc(CN2CCOCC2)c1O`, 3.91% (active); in that of `COc1c(Br)cc(C(c2cc(Br)c(OC)c(Br)c2)c2ccccc2C(=O)O)cc1Br`, 99.9% (inactive).
For `N#Cc1c(-c2ccccc2)cc(-c2ccccc2)n(CCCC(=O)O)c1=O` the value was 105% (inactive); for `CC(C)OP(=O)(OC(C)C)c1ncc(-c2ccc(C(F)(F)F)cc2)c(NC2CCCCCC2)n1`, -52.7% [33.3 µM] (active).
As for `FCc1ncc(-c2ccc(C(F)(F)F)cc2)c(NC2CCCCCC2)n1`, the growth is 4.08% [100 µM] (active).
Turning to `NC(=O)c1cc(Br)cc(Br)c1NS(=O)(=O)c1ccccc1`, the growth was 101% (inactive).
In the case of `CNc1nc(NC2CCCC2)nc(Sc2ccc(OC)cc2)n1` it was 21% [100 µM] (inactive).
For `COc1cc(/C=C\C(C)=N\Nc2ccccc2)ccc1O`, the growth was 106% (inactive).
For `Cc1cc2c(cc1C)[n+](Cc1ccc3ccccc3n1)cn2Cc1ccc2ccccc2n1` the value was 9.34% (active); for `CSc1nc(Nc2ccc(S(=O)(=O)Nc3ccon3)cc2)c(C#N)c(-c2ccc(Cl)cc2)n1`, 70.5% (inactive).
In the case of `N/C(=N\c1nc2ccccc2s1)NC(=O)Nc1ccccc1Cl`, the growth is 27.7% (inactive).
For `CCOC(=O)/C=C1/SC(=Nc2ccc(C#N)cc2)N(Cc2ccco2)C1=O` the value was 12% (inactive).
Take `CC(=O)Nc1cc2c3c(cccc3c1)-c1ccccc1-2`: the growth was 99.7% (inactive).
For `O=C(/C=C/c1ccc([N+](=O)[O-])cc1)c1ccc2c3c(cccc13)CC2` the value was 47.1% (inactive); for `O=C(NC1CCCCC1)c1ccc(Nc2ncnc3c2cnn3-c2ccccc2)cc1`, 72.9% (inactive).
For `N#Cc1c(-c2ccccc2)cc(-c2ccccc2)n(CC(=O)O)c1=O` the value was 32.8% (inactive).
In the case of `O=C1Nc2ccc(Cl)cc2/C1=C/c1cccs1` it was 103% (inactive); in that of `CCc1ccc(-c2nc(SCC(=O)NC3CCCCC3)n[nH]2)cc1`, 80.5% (inactive); in that of `N[C@H](CS)C(=O)O`, 106% (inactive).
For `O=c1[nH]c(N2CCC(Cc3ccccc3)CC2)nc2sc3c(c12)CCCC3`, the growth was 101% (inactive).
In the case of `O=CN1N=C(c2ccc(Nc3ccnc4cc(Cl)ccc34)cc2)CC1c1ccc(Cl)cc1` (stereo not given) it was 32.9% (inactive).
For `Nc1nc(SCc2cccnc2)c2ncn(C3OC(CO)C(O)C3O)c2n1` (stereo not given) the value was 97.9% (inactive); for `N#Cc1ccccc1C#Cc1ccccc1C#Cc1ccc(OCCCCCCOc2ccc(C#Cc3ccccc3C#Cc3ccccc3C#N)cc2)cc1`, 96.6% (inactive); for `O=C(Nc1nc2c(C(F)(F)F)cccc2s1)c1cc(Cl)ccc1O`, 12.2% (inactive).
In the case of `CN(C)CCC(=O)Nc1ccc(-n2cc(-c3cccc(NC(=S)Nc4cccc(-c5cn(-c6ccc(NC(=O)CCN(C)C)cc6)nn5)c4)c3)nn2)cc1` it was 17.4% (inactive).
For `COc1ccc(C(=O)COc2ccc(/C=C3\Oc4ccc5ccccc5c4C3=O)cc2)cc1`, the growth is 94.6% (inactive).
For `Oc1ccc(/C=N/Nc2nc3ccccc3s2)c(O)c1` the value was 41.9% (inactive).
In the case of `C[C@@H]1C[C@@H]([C@@H](CC2CC(=O)NC(=O)C2)OC(=O)CC(=O)c2ccccc2)C(=O)[C@@H](C)C1` it was 15.1% (inactive); in that of `NC(=O)c1cc(Cl)ccc1NC(=O)c1ccccc1-c1ccccc1`, 27.4% (inactive).
